# According to PubChem BioAssay (NCATS):
# Values joined by “and” are separate entries in the source; they are usually repeats but may differ in a detail not shown here. Identical values can stand only once. Results filed as inconclusive are left out. A call without a number means that no potency is given here. Active and inactive are the calls of the source. Unless noted, the call rests on the fitted dose curve.
# Legend:
# [1] = Primary qHTS for Huh7 cytotoxicity: counterscreen for inhibitors of MERS-S pseudotyped particle cell entry (AID 1479147); conditions: outcome: dose series up to 57.1 µM unless noted
# [2] = Primary qHTS for inhibitors of MERS-S pseudo-typed particle cell entry (AID 1479149); conditions: outcome: dose series up to 57.1 µM unless noted; further: nearly all actives have a fitted effect of over 60% in size; further: potency means the concentration at half of the fitted maximal effect
# [3] = Primary qHTS for Vero E6 cytotoxicity: counterscreen for inhibitors of SARS-S pseudo-typed particle cell entry (AID 1479150); conditions: outcome: dose series up to 57.1 µM unless noted; further: potency means the concentration at half of the fitted maximal effect
# [4] = Cytotoxicity counterscreen for inhibitors of SARS-CoV-2 cell entry (AID 1645845); conditions: outcome: dose series up to 57.1 µM unless noted; further: nearly all actives have a fitted effect of over 50% in size
# Outline: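 ATP-content luminescence (ATPLite 1step, 15 min RT) read after 48 h compound exposure of Expi293F cells stably expressing human ACE2; normalized to cells-only wells and media-only wells.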
# [5] = KB-8-5-11 P-gp reporter qHTS against the NCATS DSHEA and TCM libraries (AID 1919977; active means well fitted curve in the direction sought with a large enough effect; an effect the other way counts as inactive or inconclusive)
# Outline: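 Cells were seeded, allowed ~4 h to attach, dosed by pin tool (substance titrations), incubated ~72 h at 37C, then lysed with CellTiter-Glo for 30 min at room temperature before luminescence reading.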
# [6] = Confirmatory qHTS for VERO E6 Cytotoxicity Assay: Counterscreen for SARS-CoV-2 CPE Assay (AID 1508605); further: nearly all actives have a fitted effect of over 60% in size
# [7] = Primary qHTS to identify inhibitors of SARS-CoV-2 cell entry (AID 1645846); conditions: SARS-CoV-2 pseudovirus cell entry assay, luminescence; activity change, negative = inhibition: at 57.1 µM (top of the series) unless noted; further: nearly all actives have a fitted effect of over 45% in size; further: potency means the concentration at half of the fitted maximal effect
# Outline: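 Data are normalized to wells receiving SARS-CoV-2-S pseudoparticles and those given bald particles. Entry signal was luciferase luminescence in stable hACE2 Expi293F cells, 48 hr post-infection, after 1 hr compound pretreatment.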
# [8] = S16 Schwann cell PMP22 intronic element firefly luciferase assay (AID 624032; active means well fitted curve in the direction sought with a large enough effect; an effect the other way counts as inactive or inconclusive; further: potency means the concentration at half of the fitted maximal effect; nearly all actives have a fitted effect of over 30% in size)
# Outline: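 Luciferase reporter of PMP22 intronic-element expression in stably transfected S16 rat Schwann cells, read by ONE-Glo luminescence after 24 h compound exposure at 37 C. Activity scaled between DMSO (0%) and positive-control PTC124; concentration-effect curves quality-classified.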
# [9] = S16 Schwann cell PMP22 intronic element beta-lactamase assay (AID 624044); conditions: S16 rat Schwann cells, PMP22 element beta-lactamase FRET, 24 h; ratio activity, negative = inhibition: at 38.3 µM (top of the series) unless noted; further: potency means the concentration at half of the fitted maximal effect; nearly all actives have a fitted effect of over 15% in size
# Outline: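 Beta-lactamase reporter under a PMP22 intronic regulatory element in stable S16 rat Schwann cells; 24 h compound exposure. 460 nm blue signal normalized between DMSO (0%) and potassium clavulanate, with 535 nm FRET tracking viability; curves classed by r2 and response.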
# [10] = qHTS Assay for Identifying Gametocytocidal Compounds (AID 743244; active means well fitted curve in the direction sought with a large enough effect; an effect the other way counts as inactive or inconclusive; further: potency means the concentration at half of the fitted maximal effect); conditions: P. falciparum 3D7 stage III-V gametocytes, alamarBlue, 72 h
# Outline: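 3D7 gametocytes, stages III–V, 20,000/well; cpd 72 h, 37 °C/5% CO2; + alamarBlue 24 h; fluor. Ex 525/Em 598.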
# [11] = molecular target: Bile acid receptor (Homo sapiens) (UniProt Q96RI1); experiment: qHTS assay for small molecule agonists of farnesoid X receptor signaling (AID 588527); conditions: HEK293T FXR-UAS-bla, beta-lactamase ratio, 16 h; stronger effect = higher value
# Chain of Bile acid receptor (Homo sapiens) (Q96RI1 whole entry, looked up): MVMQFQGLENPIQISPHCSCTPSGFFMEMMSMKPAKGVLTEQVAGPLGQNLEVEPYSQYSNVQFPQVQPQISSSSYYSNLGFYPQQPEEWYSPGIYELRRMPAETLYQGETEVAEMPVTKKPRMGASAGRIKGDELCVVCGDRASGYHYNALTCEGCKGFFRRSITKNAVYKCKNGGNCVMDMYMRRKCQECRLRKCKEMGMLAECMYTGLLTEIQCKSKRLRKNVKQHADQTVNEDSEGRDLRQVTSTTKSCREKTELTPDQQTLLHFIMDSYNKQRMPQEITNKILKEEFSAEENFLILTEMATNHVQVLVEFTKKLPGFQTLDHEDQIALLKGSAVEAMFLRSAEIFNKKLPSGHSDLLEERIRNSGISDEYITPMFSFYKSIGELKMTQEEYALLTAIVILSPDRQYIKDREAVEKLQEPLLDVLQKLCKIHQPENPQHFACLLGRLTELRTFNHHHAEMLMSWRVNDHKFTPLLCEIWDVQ
# Outline: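 FXR-UAS-bla HEK293T cells (10% dialyzed FBS) preincubated 5-7 h at 37 C, then compounds at up to 92 uM for 16 h at 37 C. CCF4 beta-lactamase read-out after 2 h RT. Normalized to chenodeoxycholic acid (100 uM) and DMSO; Hill fit gave EC50 and efficacy.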
# [12] = molecular target: Peroxisome proliferator-activated receptor delta (Homo sapiens) (UniProt Q03181); experiment: qHTS assay for small molecule agonists of peroxisome proliferator-activated receptor delta signaling (AID 588534)
# Chain of Peroxisome proliferator-activated receptor delta (Homo sapiens) (Q03181 whole entry, looked up): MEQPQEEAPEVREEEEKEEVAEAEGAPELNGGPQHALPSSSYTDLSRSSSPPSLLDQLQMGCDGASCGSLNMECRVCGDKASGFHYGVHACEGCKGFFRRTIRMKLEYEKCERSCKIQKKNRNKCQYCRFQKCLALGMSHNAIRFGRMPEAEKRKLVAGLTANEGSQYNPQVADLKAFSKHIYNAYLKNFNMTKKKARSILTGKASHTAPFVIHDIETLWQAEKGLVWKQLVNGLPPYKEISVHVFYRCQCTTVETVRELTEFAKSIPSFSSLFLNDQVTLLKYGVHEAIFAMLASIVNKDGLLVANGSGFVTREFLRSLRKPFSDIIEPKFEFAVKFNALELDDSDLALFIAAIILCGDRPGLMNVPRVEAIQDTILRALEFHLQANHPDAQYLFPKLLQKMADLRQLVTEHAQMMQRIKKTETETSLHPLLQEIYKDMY
# Outline: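 EC50 and efficacy values derive from Hill fits of a concentration series in a beta-lactamase reporter cell assay. Exposure is 18 hrs at 37 C, with CCF4 fluorescence as the readout.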
# [13] = VSVG counterscreen qHTS to identify inhibitors of SARS-CoV-2 cell entry (AID 1645847); further: potency means the concentration at half of the fitted maximal effect; nearly all actives have a fitted effect of over 65% in size
# Outline: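 Counterscreen using VSV-G (not spike) pseudotyped MLV particles on ACE2-expressing Expi293F cells after 1 h compound preincubation; infection ran 48 h at 37 °C. Data normalized to VSV-G PP and bald-PP wells.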
# [14] = molecular target: Glutathione peroxidase 1 (Homo sapiens) (UniProt P07203); experiment: Primary qHTS Assay for Inhibitors of Recombinant Selenoprotein Glutathione Peroxidase 1 (GPX1) (AID 1845191; active means well fitted curve in the direction sought with a large enough effect; an effect the other way counts as inactive or inconclusive; further: nearly all actives have a fitted effect of over 65% in size)
# Chain of Glutathione peroxidase 1 (Homo sapiens) (P07203 whole entry, looked up): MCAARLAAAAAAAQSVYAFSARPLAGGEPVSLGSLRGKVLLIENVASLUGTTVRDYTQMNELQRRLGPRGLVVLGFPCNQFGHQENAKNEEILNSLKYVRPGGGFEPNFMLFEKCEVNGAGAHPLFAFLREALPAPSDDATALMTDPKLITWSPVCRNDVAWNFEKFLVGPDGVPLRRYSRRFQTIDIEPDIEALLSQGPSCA
# Outline: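 NADPH consumption tracked by fluorescence at 340/450 nm between t=0 and t=15 min, room temperature. Final mix: 10 nM GPX1, 100 nM glutathione reductase, 1 mM GSH, 0.5 mM NADPH, 0.5 mM cumene hydroperoxide, 0.01% BSA; 30 min compound–enzyme preincubation.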
# [15] = molecular target: Phospholipid hydroperoxide glutathione peroxidase GPX4 (Homo sapiens) (UniProt P36969); experiment: Primary qHTS Assay for Inhibitors of Recombinant Selenoprotein Glutathione Peroxidase 4 (GPX4) (AID 1845192; active means well fitted curve in the direction sought with a large enough effect; an effect the other way counts as inactive or inconclusive; further: nearly all actives have a fitted effect of over 65% in size)
# Chain of Phospholipid hydroperoxide glutathione peroxidase GPX4 (Homo sapiens) (P36969 whole entry, looked up): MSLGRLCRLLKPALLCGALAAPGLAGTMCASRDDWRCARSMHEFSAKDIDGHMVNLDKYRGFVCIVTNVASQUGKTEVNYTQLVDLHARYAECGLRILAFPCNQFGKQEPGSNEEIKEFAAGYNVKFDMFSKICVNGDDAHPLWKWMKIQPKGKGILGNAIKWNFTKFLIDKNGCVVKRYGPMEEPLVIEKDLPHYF
# Outline: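 NADPH consumption followed by fluorescence at 340/450 nm, t=0 and after 15 min at room temperature. Reaction started with cumene hydroperoxide (0.5 mM final) after 30 min compound–GPX4 preincubation; final 200 nM GPX4, 100 nM GR, 1 mM GSH, 0.5 mM NADPH.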
smiles,measurement,setting,value
CCCCCCCC/C=C/CCCCCCCC(=O)O,Potency,[1],inactive
same,Potency,[2],inactive
same,Potency,[3],inactive
same,Potency,[4],inactive
same,Potency,[5],inactive
O=c1ccc2ccc(OCCCCN3CCN(c4cccc5sccc45)CC3)cc2[nH]1,Potency,[1],inactive
same,Potency,[3],inactive
same,Potency,[6],inactive
CCC(C)(C)OC(=O)N[C@@H](Cc1c[nH]c2ccccc12)C(=O)N[C@@H](CCSC)C(=O)N[C@@H](CC(=O)O)C(=O)N[C@@H](Cc1ccccc1)C(N)=O,Potency,[1],inactive
same,Potency,[2],inactive
same,Potency,[3],inactive
same,"activity change, negative = inhibition",[7],-23%
CC(C)n1c(/C=C/[C@H](O)C[C@H](O)CC(=O)O)c(-c2ccc(F)cc2)c2ccccc21,Potency,[8],11.4 µM (active)
same,Potency,[9],14.1 µM (active)
same,Potency,[1],inactive
same,Potency,[2],inactive
same,Potency,[3],8.91 µM (active)
same,Potency,[4],inactive
same,Potency,[7],inactive
CN1CCc2c(c3ccccc3n2Cc2ccccc2)C1,Potency,[1],inactive
same,Potency,[3],inactive
CC1CCCC(O)CCCCCc2cc(O)cc(O)c2C(=O)O1 (stereo not drawn),Potency,[1],inactive
same,Potency,[3],inactive
C#C[C@]1(O)CC[C@H]2[C@@H]3CCC4=CC(=O)CC[C@@H]4[C@H]3C(=C)C[C@@]21CC,Potency,[10],7.43 µM (active)
same,Potency,[1],inactive
same,Potency,[2],inactive
same,Potency,[3],inactive
C=C1/C(=C/C=C2\CCC[C@]3(C)[C@@H]([C@H](C)CC[C@@H](O)C(C)C)CC[C@@H]23)C[C@@H](O)C[C@@H]1O,Potency,[1],inactive
same,Potency,[3],inactive
c1ccc2ccccc2c1,activation,[11],2.2% (inactive) and 1.82% (inactive)
same,outcome,[12],inactive
same,Potency,[1],inactive
same,Potency,[2],inactive
same,Potency,[3],inactive
same,Potency,[4],inactive
same,Potency,[7],inactive
CCCCCCCC(=O)N[C@H](CN1CCCC1)[C@H](O)c1ccc2c(c1)OCCO2,Potency,[1],inactive
same,Potency,[3],inactive
C[C@H]1[C@H](OC(=O)CCC(=O)O)O[C@@H]2O[C@@]3(C)CC[C@H]4[C@H](C)CC[C@@H]1[C@@]24OO3,Potency,[1],inactive
same,Potency,[2],2.82 µM (active)
same,Potency,[3],inactive
same,Potency,[7],2.24 µM (active)
same,Potency,[13],1.21 µM (active)
Cc1cc(C#N)cc(C)c1Oc1nc(Nc2ccc(C#N)cc2)nc(N)c1Br,Potency,[1],inactive
same,Potency,[3],inactive
CCOc1nc2cccc(C(=O)OC(C)OC(=O)OC3CCCCC3)c2n1Cc1ccc(-c2ccccc2-c2nn[nH]n2)cc1 (stereo not drawn),Potency,[1],inactive
same,Potency,[2],inactive
same,Potency,[3],inactive
same,Potency,[4],inactive
same,Potency,[13],0.429 µM (active)
C=C[C@]1(C)C[C@@H](OC(=O)CSC2C[C@H]3CC[C@@H](C2)N3C)C2(C)[C@H](C)CCC3(CCC(=O)[C@H]32)[C@@H](C)[C@@H]1O (stereo partly drawn),Potency,[1],inactive
same,Potency,[3],inactive
O=S(=O)(O)c1ccccc1,activation,[11],0.473% (inactive)
same,Potency,[1],inactive
same,Potency,[2],inactive
same,Potency,[3],inactive
same,Potency,[4],inactive
same,"activity change, negative = inhibition",[7],-15.3%
O=NCc1ccc([N+](=O)[O-])o1,Potency,[1],inactive
same,Potency,[3],inactive
N=C(N)c1ccc(OCCCOc2ccc(C(=N)N)cc2Br)c(Br)c1,Potency,[1],inactive
same,Potency,[3],inactive
C[N+]1(CC2CC2)CC[C@]23c4c5ccc(O)c4O[C@H]2C(=O)CC[C@@]3(O)[C@H]1C5 (stereo partly drawn),Potency,[1],inactive
same,Potency,[2],inactive
same,Potency,[3],inactive
same,Potency,[4],inactive
same,Potency,[14],inactive
same,Potency,[15],inactive
